The source of these data is PubChem BioAssay.

Activity calls are given as the source filed them.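 How the source made its calls: active means normalized viability below 100% at a tested concentration; inactive means the rest.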

The first assay in a line: ovarian cancer cell viability with rucaparib, profiling panel, oncology-focused library, rucaparib conditional (AID 1508598). The conditions noted are these: patient-derived ovarian cancer cells, CellTiter-Glo viability, 144 h; at 0.0195 µM; OCI-C5x cells; with rucaparib 10 µM; active compounds read low; 100% = cells with rucaparib alone.
In the case of `CC1(C)CNc2cc(NC(=O)c3cccnc3NCc3ccncc3)ccc21`, the viability (usually a read-out of living cells in per cent, often relative to untreated cells) is 121% (inactive).

For `O=C(Nc1ccccc1-c1cn2c(CN3CCNCC3)csc2n1)c1cnc2ccccc2n1`, the viability is 113% (inactive).

Regarding `Cc1cnc(NC(=O)Nc2cc(Br)c(C)cc2OC[C@@H]2CNCCO2)cn1`, the viability was 109% (inactive).

As for `N#Cc1c(NC(=O)c2cccc3ccccc23)sc2c1CCCC2`, the viability was 108% (inactive).

As for `COc1ccc(-c2ccc3c(N4CCOC[C@@H]4C)nc(N4CCOC[C@@H]4C)nc3n2)cc1CO`, the viability is 116% (inactive).

With `Nc1nc(Nc2ccc(S(N)(=O)=O)cc2)nn1C(=O)c1c(F)cccc1F`, the viability was 94.9% (active).

In the case of `Cc1ccc(F)c(NC(=O)Nc2ccc(-c3cccc4[nH]nc(N)c34)cc2)c1`, the viability is 110% (inactive).

Turning to `COc1ccc(-c2ccc3c(N4CCOCC4)nc(N4C[C@@H](C)O[C@@H](C)C4)nc3n2)cc1CO`, the viability is 120% (inactive).

Turning to `N#CCNC(=O)c1ccc(-c2ccnc(Nc3ccc(N4CCOCC4)cc3)n2)cc1`, the viability is 109% (inactive).

Turning to `COC(=O)c1ccc2c(C(=Nc3ccc(N(C)C(=O)CN4CCN(C)CC4)cc3)c3ccccc3)c(O)[nH]c2c1`, the viability is 120% (inactive).

On to `COc1cc2nccc(Oc3ccc(NC(=O)Nc4cc(C)on4)c(Cl)c3)c2cc1OC`, for which the viability is 113% (inactive).

The assay is the same for the next values; noted with them: patient-derived ovarian cancer cells, CellTiter-Glo viability, 144 h; at 0.0195 µM; OCI-C5x cells; without rucaparib; active compounds read low.
With `CC1(C)CNc2cc(NC(=O)c3cccnc3NCc3ccncc3)ccc21`, the viability is 128% (inactive).

Turning to `O=C(Nc1ccccc1-c1cn2c(CN3CCNCC3)csc2n1)c1cnc2ccccc2n1`, the viability is 116% (inactive).

As to `Cc1cnc(NC(=O)Nc2cc(Br)c(C)cc2OC[C@@H]2CNCCO2)cn1`, the viability was 113% (inactive).

In the case of `N#Cc1c(NC(=O)c2cccc3ccccc23)sc2c1CCCC2`, the viability is 116% (inactive).

On to `COc1ccc(-c2ccc3c(N4CCOC[C@@H]4C)nc(N4CCOC[C@@H]4C)nc3n2)cc1CO`, for which the viability was 106% (inactive).

Turning to `Nc1nc(Nc2ccc(S(N)(=O)=O)cc2)nn1C(=O)c1c(F)cccc1F`, the viability is 98.4% (active).

In the case of `Cc1ccc(F)c(NC(=O)Nc2ccc(-c3cccc4[nH]nc(N)c34)cc2)c1`, the viability was 119% (inactive).

On to `COc1ccc(-c2ccc3c(N4CCOCC4)nc(N4C[C@@H](C)O[C@@H](C)C4)nc3n2)cc1CO`, for which the viability was 117% (inactive).

Take `N#CCNC(=O)c1ccc(-c2ccnc(Nc3ccc(N4CCOCC4)cc3)n2)cc1`: the viability was 104% (inactive).

Regarding `COC(=O)c1ccc2c(C(=Nc3ccc(N(C)C(=O)CN4CCN(C)CC4)cc3)c3ccccc3)c(O)[nH]c2c1`, the viability is 115% (inactive).

On to `COc1cc2nccc(Oc3ccc(NC(=O)Nc4cc(C)on4)c(Cl)c3)c2cc1OC`, for which the viability was 96.2% (active).

Staying with this assay, now noted: patient-derived ovarian cancer cells, CellTiter-Glo viability, 144 h; at 0.0195 µM; OCI-P5x cells; with rucaparib 20 µM; active compounds read low; 100% = cells with rucaparib alone.
Turning to `CC1(C)CNc2cc(NC(=O)c3cccnc3NCc3ccncc3)ccc21`, the viability is 140% (inactive).

Take `O=C(Nc1ccccc1-c1cn2c(CN3CCNCC3)csc2n1)c1cnc2ccccc2n1`: the viability is 111% (inactive).

On to `Cc1cnc(NC(=O)Nc2cc(Br)c(C)cc2OC[C@@H]2CNCCO2)cn1`, for which the viability is 107% (inactive).

As for `N#Cc1c(NC(=O)c2cccc3ccccc23)sc2c1CCCC2`, the viability is 98.6% (active).

As to `COc1ccc(-c2ccc3c(N4CCOC[C@@H]4C)nc(N4CCOC[C@@H]4C)nc3n2)cc1CO`, the viability was 72.9% (active).

Take `Nc1nc(Nc2ccc(S(N)(=O)=O)cc2)nn1C(=O)c1c(F)cccc1F`: the viability is 92.3% (active).

Take `Cc1ccc(F)c(NC(=O)Nc2ccc(-c3cccc4[nH]nc(N)c34)cc2)c1`: the viability is 108% (inactive).

On to `COc1ccc(-c2ccc3c(N4CCOCC4)nc(N4C[C@@H](C)O[C@@H](C)C4)nc3n2)cc1CO`, for which the viability was 103% (inactive).

On to `N#CCNC(=O)c1ccc(-c2ccnc(Nc3ccc(N4CCOCC4)cc3)n2)cc1`, for which the viability is 103% (inactive).

For the compound `COC(=O)c1ccc2c(C(=Nc3ccc(N(C)C(=O)CN4CCN(C)CC4)cc3)c3ccccc3)c(O)[nH]c2c1`, the viability was 94.4% (active).

For `COc1cc2nccc(Oc3ccc(NC(=O)Nc4cc(C)on4)c(Cl)c3)c2cc1OC`, the viability was 98.1% (active).

The same assay, now with this note: patient-derived ovarian cancer cells, CellTiter-Glo viability, 144 h; at 0.0195 µM; OCI-P5x cells; without rucaparib; active compounds read low.
As to `CC1(C)CNc2cc(NC(=O)c3cccnc3NCc3ccncc3)ccc21`, the viability was 105% (inactive).

As for `O=C(Nc1ccccc1-c1cn2c(CN3CCNCC3)csc2n1)c1cnc2ccccc2n1`, the viability was 114% (inactive).

For `Cc1cnc(NC(=O)Nc2cc(Br)c(C)cc2OC[C@@H]2CNCCO2)cn1`, the viability is 104% (inactive).

In the case of `N#Cc1c(NC(=O)c2cccc3ccccc23)sc2c1CCCC2`, the viability was 103% (inactive).

With `COc1ccc(-c2ccc3c(N4CCOC[C@@H]4C)nc(N4CCOC[C@@H]4C)nc3n2)cc1CO`, the viability was 62.8% (active).

Consider `Nc1nc(Nc2ccc(S(N)(=O)=O)cc2)nn1C(=O)c1c(F)cccc1F`, for which the viability is 94.6% (active).

As to `Cc1ccc(F)c(NC(=O)Nc2ccc(-c3cccc4[nH]nc(N)c34)cc2)c1`, the viability is 97.3% (active).

`COc1ccc(-c2ccc3c(N4CCOCC4)nc(N4C[C@@H](C)O[C@@H](C)C4)nc3n2)cc1CO`: the viability is 104% (inactive).

On to `N#CCNC(=O)c1ccc(-c2ccnc(Nc3ccc(N4CCOCC4)cc3)n2)cc1`, for which the viability is 93.3% (active).

Consider `COC(=O)c1ccc2c(C(=Nc3ccc(N(C)C(=O)CN4CCN(C)CC4)cc3)c3ccccc3)c(O)[nH]c2c1`, for which the viability was 97.5% (active).

Turning to `COc1cc2nccc(Oc3ccc(NC(=O)Nc4cc(C)on4)c(Cl)c3)c2cc1OC`, the viability was 86.6% (active).
